# A selection: hits, their analogues and other compounds. The true share with any hit is near 1.8%.
# GC-A act: GC-A (human) enzyme activation. P16066. HEK293 GC-A cells, cGMP TR-FRET, EC30 ANP; 0% at EC30 ANP, 100% saturating ANP. activation, % at 10 µM. 370,000 compounds, 0.14% hits. AID 1671463; in the data active means activation above about 40%
# Target sequence (P16066 whole entry, looked up): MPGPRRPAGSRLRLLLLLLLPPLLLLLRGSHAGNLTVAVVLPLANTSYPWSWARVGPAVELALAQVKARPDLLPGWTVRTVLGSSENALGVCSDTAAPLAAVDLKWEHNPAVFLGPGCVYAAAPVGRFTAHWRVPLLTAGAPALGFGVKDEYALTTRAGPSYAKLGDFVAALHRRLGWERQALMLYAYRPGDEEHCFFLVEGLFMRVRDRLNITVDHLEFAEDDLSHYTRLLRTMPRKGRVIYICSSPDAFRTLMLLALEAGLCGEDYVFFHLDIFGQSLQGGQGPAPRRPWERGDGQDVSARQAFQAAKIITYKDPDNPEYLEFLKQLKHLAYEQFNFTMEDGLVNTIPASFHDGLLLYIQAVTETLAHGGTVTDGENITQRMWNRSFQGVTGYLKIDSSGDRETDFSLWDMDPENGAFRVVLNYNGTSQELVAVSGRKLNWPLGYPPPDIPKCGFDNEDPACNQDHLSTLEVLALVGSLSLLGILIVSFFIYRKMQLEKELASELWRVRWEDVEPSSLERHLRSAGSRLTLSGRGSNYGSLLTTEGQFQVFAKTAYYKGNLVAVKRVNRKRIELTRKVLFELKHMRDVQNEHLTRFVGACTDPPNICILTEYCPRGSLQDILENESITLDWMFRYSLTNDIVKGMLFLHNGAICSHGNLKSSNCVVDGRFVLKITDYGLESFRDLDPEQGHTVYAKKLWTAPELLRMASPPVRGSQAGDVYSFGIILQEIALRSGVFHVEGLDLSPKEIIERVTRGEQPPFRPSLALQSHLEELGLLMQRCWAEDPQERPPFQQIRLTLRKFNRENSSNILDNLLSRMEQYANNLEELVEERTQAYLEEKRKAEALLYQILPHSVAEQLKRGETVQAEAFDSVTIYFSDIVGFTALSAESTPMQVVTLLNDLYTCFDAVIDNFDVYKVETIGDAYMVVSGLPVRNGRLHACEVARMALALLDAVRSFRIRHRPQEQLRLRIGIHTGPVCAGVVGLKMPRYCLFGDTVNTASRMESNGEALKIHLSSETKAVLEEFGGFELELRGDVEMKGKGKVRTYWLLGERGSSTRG
# Myeloid diff MLP: myeloid differentiation induction; calls only at 10 µM; 360,000 compounds, 1% hits; ER-HoxA9 myeloid progenitors, lysozyme-GFP differentiation, flow cytometry;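 active means normalized GFP-positive differentiation at or above the plate's own cutoff, the solvent-only control mean plus 3 SD; inconclusive means no clear call, values can overlap the other calls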;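 further: cells exposed to compound for four days before flow analysis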
# NPR2 activator: GC-B (human) receptor activation. P20594. AID 1920062. 370,000 compounds, 0.11% hits. HEK293-GC-B cells, CNP EC30, cGMP TR-FRET; 0% at EC30 CNP, 100% saturating CNP. activation, % at 10 µM;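 active means activation at 10 µM reaching about 35% in either raw or pattern-adjusted values, limit read from the data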
# Granule exo inh: blocks lytic granule exocytosis | TALL-104 LAMP-1 surface exposure, flow cytometry; cells stimulated with thapsigargin and PMA | inhibition, % at 10 µM | 360,000 compounds, 0.66% hits | AID 651702;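 active means inhibition above about 55%, limit read from the data; inconclusive means no clear call, values can overlap the other calls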
# Numbers stand for hits; – = inactive; ? = inconclusive; · = no result given; + = active, no number.
SMILES,GC-A act,Myeloid diff MLP,NPR2 activator,Granule exo inh
O=C1c2ccccc2-c2onc3ccc(Oc4ccccc4)c1c23,–,·,–,85.3
CCC/C=C/c1ccc(CN2C(CC(C)C)C(=O)N(Cc3cn(CCC4OCCO4)nn3)CCS2(=O)=O)cc1 (centres undefined),–,–,–,–
CC(C)(C)OC(=O)N1CCC(NC(=O)c2[nH]cnc2C(=O)Nc2ccccc2)CC1,–,+,–,–
COc1ccc(-n2c(-c3cc(-c4ccccc4)sc3N)n[nH]c2=S)cc1,–,–,–,91
O=C1CC(/C=C/c2ccco2)=Nc2ccccc2N1,·,+,·,–
CCC/C(C#Cc1ccc(N(C)C)cc1)=C1/c2ccccc2C(=O)N1c1ccccc1,–,+,–,–
Cc1ccc(-c2ccc(/C=C3\C(=O)ON=C3c3ccccc3)o2)c([N+](=O)[O-])c1,–,–,–,105.6
CCCN1CCS(=O)(=O)N(Cc2cn(Cc3ccc(OC)cc3)nn2)C(C(=O)OC)C1 (centres undefined),–,·,–,·
COc1ccc2c(c1OC)C(=O)OC2Nc1nc(-c2cc3ccccc3oc2=O)cs1 (centres undefined),–,–,–,79
CC(C)N1CCc2c(sc(NC(=O)c3ccc(S(=O)(=O)N4CCOCC4)cc3)c2C#N)C1,·,+,·,–
COc1ccc(-c2nc3ncccn3c2Nc2ccc3c(c2)OCCO3)cc1,46,–,43,–
CCN1C(=S)N[C@@H](c2cccs2)C(C(=O)OC)=C1C,–,–,35,–
Cn1cnc([N+](=O)[O-])c1Sc1nc(N)nc2c1ncn2Cc1ccccc1,–,–,44,–
Cc1ccc2nc(SCC(=O)c3c[nH]c4ccccc34)[nH]c2c1,–,+,–,–
O=C(C[C@@H]1CC[C@@H]2[C@H](COC[C@H](O)CN2CCC(F)(F)F)O1)NCc1ccc2c(c1)OCO2,–,–,–,–
COc1ccc(C#Cc2c(-c3ccccc3OC)oc3ccccc23)cc1,–,·,–,·
Cc1ccccc1N(C(=O)c1snc(C(N)=O)c1N)C(C(=O)NCc1ccccc1)c1ccc(O)cc1 (centres undefined),–,–,–,64
COC(=O)COc1ccc(S(=O)(=O)Nc2ccc3c(c2)OCO3)cc1,–,–,–,–
CCn1c(Cc2ccccc2)nnc1SCC(=O)Nc1ccccc1N1CCOCC1,–,–,–,–
CCOCCOC(=O)COc1ccc2c(-c3ccccc3)cc(=O)oc2c1,52,–,–,–
CCOc1ccc(C(=O)N2CCCC2C(=O)O)cc1 (centres undefined),–,+,–,–
O=C(C1CCC1)N1CCc2cc(S(=O)(=O)N3CCCC3)ccc21,–,·,–,·
Cc1cc(=O)oc2cc(OCC(=O)NCCc3ccccc3)ccc12,–,+,–,–
N#CCC(=O)N/N=C/c1c(-c2ccccc2)n(-c2ccccc2)c2ccccc12,–,–,–,93.7
CSCC[C@H](NC(=O)OC(C)(C)C)C(=O)NCC1CCC(C(=O)N[C@@H](Cc2ccccc2)C(=O)O)CC1 (some centres undefined),–,+,–,–
SMILES,GC-A act,Myeloid diff MLP,NPR2 activator,Granule exo inh
Cc1cc(Br)cn2c(Cc3ccccc3)c(-c3ccco3)nc12,–,–,35,–
C[C@@H](NC(=O)c1ncn2c1c(=O)[nH]c1ccc(Br)cc12)c1ccccc1,–,–,40,–
COc1ccc(C(O)c2ncc(-c3ccccc3Cl)[nH]2)cc1F (centres undefined),–,–,–,–
Cc1noc(/C=C/N(C)C)c1S(=O)(=O)N1CCCC(C(=O)Nc2ccccc2F)C1 (centres undefined),–,+,–,–
Clc1ccc(-c2nc3cnccn3c2Nc2ccc3c(c2)OCO3)cc1,41,–,39,–
O=C(CNC(=O)c1cc(-c2ccccc2)nn1-c1ccccc1)Nc1ccccc1Br,–,–,–,–
N#Cc1c(N(CCO)CCO)nc(N)c2c(N)nc3c(c12)CC(=O)N3CC1CCCO1 (centres undefined),–,–,–,–
Cc1cccc(N(C(=O)c2snc(C(N)=O)c2N)C(C(=O)NCC2CCCO2)c2ccc(N(C)C)cc2)c1 (centres undefined),–,–,–,97
O=S(=O)(CC1NCCc2ccccc21)NCc1ccccc1 (centres undefined),–,·,–,·
CCOC(=O)c1ccccc1NS(=O)(=O)c1ccc(OCC)cc1,–,+,–,–
CCOC(=O)c1c(NC(=O)c2cccs2)sc2c1CC(C)(C)OC2,–,–,–,67
N#CCC(=O)N/N=C/c1ccc(N2N=C(c3ccccc3)CC2c2ccccc2)cc1 (centres undefined),–,+,–,–
O=C(Nc1ccc(N2CCN(c3ccc(C(F)(F)F)cn3)CC2)nc1)c1cccs1,–,–,–,–
CN(CCc1ccccc1)C(=O)c1ccc(NC(=O)Cc2ccc(NC(=O)C3CCN(S(=O)(=O)c4cccc([N+](=O)[O-])c4)CC3)cc2)cc1,–,–,–,–
CCOC(=O)C1=C(N)Oc2cc(O)ccc2C1c1ccc(Br)cc1 (centres undefined),53,–,–,–
COc1cc(C)ccc1S(=O)(=O)NC(=O)C1(C)CCN1C(=O)Cc1ccc(Cl)cc1Cl (centres undefined),–,+,–,–
N#CCN1C(=S)N=C(Nc2cccc(Cl)c2)C12CCCCC2,–,–,–,–
Cc1cc(Nc2c(C)n(C)n(-c3ccccc3)c2=O)n2c(nc3ccccc32)c1C#N,–,–,–,–
CC(C)C[C@H](NC(=O)c1ccccn1)C(=O)N1CCC[C@H]1C(=O)NCc1ccccc1,–,·,–,·
O=C(NCc1ccc(Cl)c(Cl)c1)c1cc(C2CCCCN2C(=O)c2cccs2)on1 (centres undefined),–,–,–,–
CCc1ccccc1NC(=O)NC1CCCCC1,–,–,–,–
Cc1csc(C)[n+]1CC(=O)c1ccccc1,–,–,–,–
CCc1ccc(NC2CC(=O)N(CCc3ccc(OC)c(OC)c3)C2=O)cc1 (centres undefined),–,–,–,–
O=C(NCCc1ccccc1)OCc1cn(Cc2cccc(F)c2F)nn1,–,·,–,·
COC(=O)[C@@]1(Cc2ccc(OC)cc2)[C@@H]2C(=CC(=O)[C@H]2CC(=O)C(=O)N2CCCC2)CN1C(=O)c1ccccc1,·,+,·,–
SMILES,GC-A act,Myeloid diff MLP,NPR2 activator,Granule exo inh
CN(C)c1ccc(N=Nc2nc3ccccc3n2C)cc1,–,–,–,–
O=C(CCC(=O)c1ccc(F)cc1)OC1CCOC1=O (centres undefined),56,–,–,–
O=C(COC(=O)c1ccccc1Br)NC1CCCC1,–,+,–,–
Nc1c(Cl)cc(C2=NCCn3c2c2ccc([N+](=O)[O-])cc2[n+]3[O-])cc1Cl,–,?,–,82
CCN1C(=O)[C@@H]2[C@@H](c3ccc(-c4ccc(Cl)c(Cl)c4)c(OC)c3)N3CCC[C@@]3(C(=O)OC)[C@@H]2C1=O,–,–,–,–
COC(=O)C1CN(Cc2ccc(OC)cc2)CCS(=O)(=O)N1Cc1cn(Cc2ccccc2)nn1 (centres undefined),–,·,–,·
C#Cc1cccc(OC[C@@H](O)CN2CCC(C(O)(c3ccccc3)c3ccccc3)CC2)c1,–,·,–,·
